# From PubChem BioAssay (NCI)
# This is part of a sample that, as a whole, favours compounds with a hit. Of some 83,000 tested, about 20% had one in any assay.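 Single-concentration screen, 48 h exposure, 96-well plates. Endpoint: percent growth. Below 10 = active.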 Unmarked numbers belong to inactive results. Calls of active or inactive are those of the source.
# Tests used:
# Experiment in all cases: NCI-60 one-dose screen, 48 h (100 = growth as untreated, 0 = no growth, -100 = all killed)
# Details in all cases: 10 µM unless noted
# SR leukemia = system: SR leukemia
# RPMI-8226 leukemia = system: RPMI-8226 leukemia
# OVCAR-8 ovarian = system: OVCAR-8 ovarian
# OVCAR-5 ovarian = system: OVCAR-5 ovarian
# OVCAR-4 ovarian = system: OVCAR-4 ovarian
# SK-OV-3 ovarian = system: SK-OV-3 ovarian
# IGROV1 ovarian = system: IGROV1 ovarian
# OVCAR-3 ovarian = system: OVCAR-3 ovarian
# HS 578T breast = system: HS 578T breast
# NCI/ADR-RES ovarian = system: NCI/ADR-RES ovarian
SMILES,growth (SR leukemia),growth (RPMI-8226 leukemia),growth (OVCAR-8 ovarian),growth (OVCAR-5 ovarian),growth (OVCAR-4 ovarian),growth (SK-OV-3 ovarian),growth (IGROV1 ovarian),growth (OVCAR-3 ovarian),growth (HS 578T breast),growth (NCI/ADR-RES ovarian)
Nc1ccccc1C#C/C=C\C#Cc1cccc(O)c1,13%,34%,84.9%,62.6%,45%,74.4%,-19.5% (active),43%,64.3%,31.8%
O=c1oc2cc(OS(=O)(=O)c3ccc(F)cc3)ccc2c2c1CCCCC2,53.7%,34.8%,77.6%,66.2%,58.1%,95.9%,95.2%,77.8%,88%,51.1%
Clc1ccc(-c2nc(-c3ccco3)cn3ccnc23)cc1,63.4%,52.9%,49.8%,87.9%,41.3%,-14.7% (active),40.7%,50.7%,74%,70.1%
O=C(O)C(=Cc1c2ccccc2cc2ccccc12)C(=O)O,102%,103%,104%,112%,117%,107%,111%,118%,106%,98.3%
C/C1=C\CCC2(C)OC2CC2CCC(C)(O)C(CC1)C2(C)C (stereo not given),92.4%,111%,89.8%,112%,99.7%,112%,93.9%,118%,83.8%,104%
O=S(=O)(NCCCNc1cc(-c2cn(-c3ccccc3)nc2-c2cccc(O)c2)ccn1)c1ccc(C(F)(F)F)cc1,8.04% (active),15.4%,53%,57.8%,45.1%,54.8%,58.9%,49.6%,22.6%,35%
O=C1CCCCN1CCCCC#Cc1ccccc1C#Cc1ccc([N+](=O)[O-])cc1,18.1%,2.47% (active),55.4%,60%,60.2%,71.1%,-36.7% (active),56.3%,69.4%,43.4%
O=[N+]([O-])c1cccc(-c2cc(-c3cc(Br)ccc3O)[nH]n2)c1,19.7%,-2.85% (active),33.9%,55.4%,16.3%,30.6%,13.7%,2.12% (active),46.6%,19.2%
CCC#CC[C@H]1C/C=C2/C(=O)C=C[C@@H]2C/C=C\CCCC(=O)O1,5.38% (active),4.15% (active),13.6%,18.4%,40.1%,26.5%,7.74% (active),6.81% (active),40.2%,22.7%
O=C(CNc1c(Cl)cccc1Cl)Nc1ccc(-c2nc3ccccc3s2)cc1,10.7%,59.8%,66.7%,110%,17.5%,97.8%,49.3%,54.4%,87.2%,64%
O=P([O-])(O)OP(=O)([O-])O.[NH-][C@H]1CCCC[C@@H]1[NH-].[OH-].[OH-].[Pt+4],91.3%,97.8%,101%,95.2%,109%,106%,108%,111%,109%,103%
Nc1c(C(=O)Nc2cccc(C(F)(F)F)c2)sc2nc3c(cc12)C(O)CCC3 (stereo not given),24%,15.6%,46.2%,53.5%,58.5%,25.7%,54.4%,2.06% (active),51.2%,22.5%
CCCS(=O)(=O)c1nc(NC2CC2)cc(-c2ccc3c(ccn3C3CC(C)(C)NC(C)(C)C3)c2)n1,-14.5% (active),-32.6% (active),-52.8% (active),-15.2% (active),-70.6% (active),92.6%,-51% (active),-89.4% (active),-11.4% (active),41.5%
NC(=S)NN=C1CCCCC1,72.1%,68.8%,68.6%,104%,53.6%,73%,83.7%,38%,82.3%,72.6%
Cc1cnc(NC(=O)C(Cc2ccccc2)NC(=O)c2ccccc2)s1 (stereo not given),41%,-15.7% (active),92.6%,106%,59.4%,108%,-19.6% (active),83.8%,85.8%,65.6%
CCCCCCc1nc2c(c(C)nn2-c2ccccc2)c2c1CCCCC2,97.7%,105%,107%,114%,115%,95%,109%,107%,106%,110%
COc1ccc(S(=O)(=O)NCCNc2nccc(-c3c(-c4ccccc4)nc4sccn34)n2)cc1,12.8%,27.4%,26.7%,73.8%,27.8%,23%,6.6% (active),12.4%,47%,17.1%
CCc1cccc(C)c1NC(=O)c1sc2nc3c(cc2c1N)C(=O)CCC3,2.24% (active),9.64% (active),27.9%,29.2%,76.3%,10.4%,30.7%,-26% (active),24.8%,8.17% (active)
O=S(=O)(NCCCNc1cc(-c2cn(-c3ccccc3)nc2-c2cccc(O)c2)ccn1)c1cccc(F)c1,35%,32%,39.8%,68.3%,50.2%,72%,53.8%,65.6%,41.7%,49.3%
O=C(/C=C/CN1CCOCC1)Nc1cc2c(Nc3cccc(Cl)c3F)ncnc2cc1OCCOC(F)F,97.1%,84.5%,67.6%,49.5%,82.4%,9.17% (active),6.79% (active),68.3%,64.9%,60.9%
CC(C)CCC[C@@H](C)[C@H]1CC[C@H]2[C@@H]3CC[C@H]4C/C(=N/O)CC[C@]4(C)[C@H]3CC[C@]12C,99.6%,101%,96.8%,112%,119%,104%,111%,113%,101%,111%
COc1cccc(-c2nc3sccn3c2-c2ccnc(NCCCNS(=O)(=O)c3ccc(F)cc3)n2)c1,28.9%,17.4%,17.3%,116%,25.2%,72.7%,34.6%,37.4%,57.3%,15.5%
O=S=Nc1ccc([N+](=O)[O-])cc1,90.3%,102%,104%,87.2%,101%,103%,103%,98.3%,95%,99.4%
CC(=O)Nc1ccc(S(=O)(=O)NC(CCC(=O)Nc2ccc(Cl)cc2)C(=O)O)cc1 (stereo not given),77.9%,99.1%,97.4%,77.7%,94%,93.7%,112%,107%,98.4%,100%
Nc1nc(-c2ccccc2)cs1,94.5%,109%,100%,98.7%,102%,99.4%,113%,102%,104%,110%
COc1ccc2c(c1)NC(=O)CN2c1nc(NC2CC2)nc2ccccc12,31.5%,32.7%,18.3%,44%,40.3%,23.9%,24.5%,-19.7% (active),26.6%,5.39% (active)
Cc1ccc2nc(-c3c(N)n[nH]c3CCCO)[nH]c(=O)c2c1,77.2%,91.6%,105%,110%,106%,108%,7.26% (active),115%,103%,102%
